CHX counter – Cycloheximide Counterscreen for Small Molecule Inhibitors of Shiga Toxin; cell reporter, cycloheximide protein synthesis inhibition counterscreen; max response, %; hit rate 12% among 300,000; in the data active = max response mostly above about 13%, no sharp cut-off; inactive = mostly below about 14%; note: read at 38.3 µM for the half of the compounds with a filed dose
Shiga inhibitor – A qHTS for Small Molecule Inhibitors of Shiga Toxin; inhibition, % at 38.7 µM; hit rate 9.2% among 290,000; Vero cells, Shiga toxin protein synthesis inhibition reporter; AID 2315, 2010; in the data active = inhibition mostly above about 28%, no sharp cut-off; inactive = mostly below about 43%
Pf growth 48h – Primary qHTS for delayed death inhibitors of the malarial parasite plastid, 48 hour incubation | P. falciparum luciferase growth in erythrocytes, 48 h | Potency, µM (titrated, usually from 28.7 µM), hits mostly inhibitors | hit rate 5.9% among 310,000 | AID 504832, 2011
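First compound was added to culture medium, then infected red cells at 0.1% parasitemia and 2% hematocrit (final). After incubation at 37 C under 5% CO2, luciferase detection reagent was dispensed and light output recorded.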
SARS PLpro yeast – qHTS of Yeast-based Assay for SARS-CoV PLP; S. cerevisiae expressing SARS-CoV PLpro, growth rescue; Potency, µM (top dose mostly 32.9 µM), most hits filed as activators; hit rate 0.19% among 330,000; AID 485353, 2010; calls by dose curve; note: nearly all actives have a fitted effect of over 55% in size
AMA1-RON2 inh – qHTS for Inhibitors of AMA1-RON; Towards Development of Antimalarial Drug Lead: Primary Screen; Plasmodium falciparum AMA1 (3D7) - RON2 peptide interaction; AlphaScreen AMA1-biotinylated RON2 peptide binding; Potency, µM (series often up to 58.2 µM), usual class: inhibitors; hit rate 0.2% among 360,000; note: nearly all actives have a fitted effect of over 45% in size
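AMA1 (3D7) with his tag at 25 nM final met compounds first, then biotinylated RON2 peptide at 25 nM; detection used donor plus acceptor beads, 10 µg/mL apiece, read by AlphaScreen after 30 min at room temperature.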
Pf growth 96h – Primary qHTS for delayed death inhibitors of the malarial parasite plastid, 96 hour incubation; P. falciparum luciferase reporter growth, 96 h; Potency, µM (doses to about 28.7 µM), usual class: inhibitors; hit rate 6.9% among 320,000; AID 504834, 2011
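P. falciparum expressing integrated firefly luciferase grown in erythrocytes (2% hematocrit, 0.05% parasitemia final) with compounds for 96 hours at 37 C, 5% CO2. Growth inhibition read as loss of luminescence after adding luciferase detection reagent.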
A number is an active result; [ ] = dose if it differs, or a comment. Shown are actives, neighbours in structure and some others; about 19% of the full set was active somewhere. Unless noted, calls come from the whole dose curve; as a rule, active = well fitted curve in the direction sought with a large enough effect; inconclusive = small, poorly fitted or top-dose-only effect, or another doubt; inactive = no such curve, though single readings can be large; an effect the other way counts as inactive or inconclusive.

How did COC(=O)c1ccccc1NCC(=O)c1ccc(OC)cc1 do in these assays?
CHX counter: inactive; Shiga inhibitor: inactive; Pf growth 48h: inactive; SARS PLpro yeast: inactive; AMA1-RON2 inh: inactive; Pf growth 96h: inconclusive

Results for C[n+]1ccccc1/C=C/c1ccccc1Cl ?
CHX counter: inactive; Shiga inhibitor: inactive; Pf growth 48h: 1.5µM; SARS PLpro yeast: inactive; AMA1-RON2 inh: inactive; Pf growth 96h: inconclusive

What do the screens show for `COc1ccc(/C=C/C(=O)NC(=S)Nc2ccc(Br)cn2)cc1`?
CHX counter: 11.0; Shiga inhibitor: inactive; Pf growth 48h: inactive[0.00184 µM]; SARS PLpro yeast: inactive; AMA1-RON2 inh: inactive; Pf growth 96h: inactive

Results for O=C(Nc1cccc2ccccc12)N1CCN(Cc2ccccc2)CC1 ?
CHX counter: inactive; Shiga inhibitor: inactive; Pf growth 48h: inactive; SARS PLpro yeast: inactive; AMA1-RON2 inh: inactive; Pf growth 96h: 10.4µM

Results for CN1C(=O)N(C)C(=O)C2(Cc3cc(NC(=O)c4ccccc4Cl)ccc3N3CCCC32)C1=O (stereo not drawn) ?
CHX counter: inactive; Shiga inhibitor: inactive; Pf growth 48h: inconclusive; SARS PLpro yeast: inactive; AMA1-RON2 inh: inactive; Pf growth 96h: 5.2µM

Results for CCCCCCSc1ccc([C@@H]2[C@H]3C(=O)N(C)C(=O)[C@H]3[C@]3(C(=O)OC)CCCCN23)cc1OC ?
Pf growth 48h: inconclusive; SARS PLpro yeast: inactive; AMA1-RON2 inh: inactive; Pf growth 96h: 7.38µM

How did O=C(Nc1cc(S(=O)(=O)N2CCOCC2)ccc1N1CCCCC1)c1ccc(Cl)cc1 do in these assays?
Pf growth 48h: 13µM; SARS PLpro yeast: inactive; AMA1-RON2 inh: inactive; Pf growth 96h: 8.3µM

How did COc1ccc(CNC(=O)Cc2cccs2)cc1 do in these assays?
CHX counter: 43; Shiga inhibitor: 61; Pf growth 48h: inactive; SARS PLpro yeast: inactive; AMA1-RON2 inh: inactive; Pf growth 96h: inconclusive

What do the screens show for `CCOC(=O)N/N=C(\c1ccccc1)C(O)c1ccccc1` (stereo not drawn)?
CHX counter: inactive; Shiga inhibitor: inactive; Pf growth 48h: inactive; SARS PLpro yeast: inactive; AMA1-RON2 inh: inactive; Pf growth 96h: inactive

Results for CC(C)NC(=O)Nc1ccc(Br)cc1Cl ?
CHX counter: inactive; Shiga inhibitor: inactive; Pf growth 48h: inactive; SARS PLpro yeast: inactive; AMA1-RON2 inh: inactive; Pf growth 96h: inconclusive

What do the screens show for `OCCC1CN(C2CCN(c3ccccc3)CC2)CCN1Cc1ccc(F)c(F)c1` (stereo not drawn)?
CHX counter: inactive; Shiga inhibitor: inactive; Pf growth 48h: inconclusive; SARS PLpro yeast: inactive; AMA1-RON2 inh: inactive; Pf growth 96h: inactive

Results for CCOc1ccc(OCC(=O)OCC(=O)N(CC(C)C)c2c(N)n(Cc3ccccc3)c(=O)[nH]c2=O)cc1 ?
Pf growth 48h: inactive; SARS PLpro yeast: inactive; AMA1-RON2 inh: inactive; Pf growth 96h: inactive

Results for CCN(CC)CCN1C(=O)C(O)=C(C(=O)c2cc3cccc(OC)c3o2)C1c1ccc(F)cc1 (stereo not drawn) ?
CHX counter: inactive; Shiga inhibitor: inactive; Pf growth 48h: inactive; SARS PLpro yeast: inactive; AMA1-RON2 inh: inactive; Pf growth 96h: inactive

Results for COC(=O)c1sc(NC(=S)NC(=O)c2ccccc2F)nc1C ?
CHX counter: 51; Shiga inhibitor: 160; Pf growth 48h: inactive; SARS PLpro yeast: inactive; AMA1-RON2 inh: inactive; Pf growth 96h: inactive

How did COc1cnc(-c2ccccn2)nc1Oc1cccc(Cl)c1 do in these assays?
CHX counter: inactive; Shiga inhibitor: inactive; Pf growth 48h: inconclusive; SARS PLpro yeast: inactive; AMA1-RON2 inh: inactive; Pf growth 96h: 2.6µM

Results for COCC(C)N1CCC(Oc2ccc(C(=O)NCc3ccccn3)cc2)CC1 (stereo not drawn) ?
CHX counter: inactive; Shiga inhibitor: inactive; Pf growth 48h: inactive; SARS PLpro yeast: inactive; AMA1-RON2 inh: inactive; Pf growth 96h: 11.7µM

Results for Oc1ccccc1/C=N/Nc1nccnc1Cl ?
CHX counter: 38; Shiga inhibitor: inactive; SARS PLpro yeast: inactive; AMA1-RON2 inh: inactive; Pf growth 96h: inactive

What do the screens show for `COc1ccccc1C(=O)Nc1c(C(=O)N(CCN(C)C)Cc2ccco2)oc2ccccc12`?
CHX counter: inactive; Shiga inhibitor: inactive; Pf growth 48h: inconclusive; SARS PLpro yeast: inactive; AMA1-RON2 inh: inactive; Pf growth 96h: 10µM

What do the screens show for `CCNC(=O)N1CCCC(C(=O)c2ccc(OC)c(OC)c2)C1` (stereo not drawn)?
CHX counter: inactive; Shiga inhibitor: inactive; Pf growth 48h: inactive; SARS PLpro yeast: inactive; AMA1-RON2 inh: inactive; Pf growth 96h: inconclusive

Results for COC(=O)C/C=C/[C@@H](C)[C@@H](/C=N/OC[C@H]1O[C@H](c2ccccc2)C=C[C@@H]1Oc1ccc(OC)cc1)NS(=O)(=O)c1ccc(C)cc1 ?
CHX counter: inactive; Shiga inhibitor: inactive; Pf growth 48h: 11.7µM; SARS PLpro yeast: inactive; Pf growth 96h: 7.38µM

What do the screens show for `COc1ccc(C(=O)CSc2nnc(CN3CCCCC3)n2-c2ccc(F)cc2)cc1`?
CHX counter: inactive; Shiga inhibitor: inactive; Pf growth 48h: inactive; SARS PLpro yeast: inactive; AMA1-RON2 inh: inactive; Pf growth 96h: inconclusive

What do the screens show for `S=C(NC1CCCCC1)N1CCc2ccccc2C1`?
CHX counter: 38; Shiga inhibitor: active; Pf growth 48h: inactive; SARS PLpro yeast: inactive; AMA1-RON2 inh: inactive; Pf growth 96h: inactive

Results for Cc1[nH]c2ccccc2c1-c1nc2ccccc2[nH]1 ?
CHX counter: 48; Shiga inhibitor: 56; Pf growth 48h: inconclusive; SARS PLpro yeast: inactive; AMA1-RON2 inh: inactive; Pf growth 96h: inactive

How did CCc1ccc(CN(C)Cc2nc(-c3cccc(Cl)c3)no2)nc1 do in these assays?
CHX counter: inactive; Shiga inhibitor: inactive; Pf growth 48h: inactive; SARS PLpro yeast: inactive; AMA1-RON2 inh: inactive; Pf growth 96h: inconclusive

What do the screens show for `O=C(NNC(=O)c1cc(-c2cccnc2)nc2ccccc12)Nc1ccc(Cl)cc1`?
CHX counter: 44.5; Shiga inhibitor: inactive; Pf growth 48h: inconclusive; SARS PLpro yeast: inactive; AMA1-RON2 inh: inactive; Pf growth 96h: inconclusive

How did COc1ccccc1NC(=O)c1cccc(NC(=O)c2ccco2)c1 do in these assays?
CHX counter: inactive; Shiga inhibitor: inactive; Pf growth 48h: inactive; SARS PLpro yeast: inactive; AMA1-RON2 inh: inactive; Pf growth 96h: inconclusive

Results for O=C(/C=C/N1CCOCC1)c1ccc(-c2ccccc2)cc1 ?
CHX counter: 42.1; Shiga inhibitor: inactive; Pf growth 48h: inactive; SARS PLpro yeast: inactive; AMA1-RON2 inh: inactive

How did CCCc1cc(=O)n2[nH]c(-c3ccc(Cl)cc3)cc2n1 do in these assays?
CHX counter: 56.8; Shiga inhibitor: 92.1; Pf growth 48h: inactive; SARS PLpro yeast: inactive; AMA1-RON2 inh: inactive; Pf growth 96h: inconclusive

What do the screens show for `O=C(CNc1cc(S(=O)(=O)N2CCOCC2)ccc1NCC1CCCO1)Nc1cccc(F)c1` (stereo not drawn)?
CHX counter: inactive; Shiga inhibitor: inactive; Pf growth 48h: inactive; SARS PLpro yeast: inactive; AMA1-RON2 inh: inactive; Pf growth 96h: inactive

What do the screens show for `N[C@@H](COC(c1cccc(F)c1)c1ccccc1OCc1ccccc1)C(=O)O` (stereo partly drawn)?
CHX counter: inactive; Shiga inhibitor: inactive

What do the screens show for `CCN(CC)S(=O)(=O)c1ccc(NC(=O)CN(c2cccc(C)c2)S(C)(=O)=O)cc1`?
CHX counter: inactive; Shiga inhibitor: inactive; Pf growth 48h: inconclusive; SARS PLpro yeast: inactive; AMA1-RON2 inh: inactive; Pf growth 96h: inconclusive

Screens from PubChem.
